# Data taken from the supplement of paper PMC8728848.
# This excerpt belongs to a sample that is enriched for the strongest signals.
# B1: rAAL-2 (Agrocybe aegerita) (protein)
# chain: MTSNVITQDLPIPVASRGFADIVGFGLDGVVIGRNAVNLQPFLAVKNFAQNAGGWLTTKHVRLIADTTGTGKGDIVGFGNAGVYVSVNNGKNTFADPPKMVIANFGYDAGGWRVEKHLRYLADIRKIGRADIIGFGEKGVLVSRNNGGLNFGPATLVLKDFGYDAGGWRLDRHLRFLADVTGNGHLDIVGFGDKHVFISRNNGDGTFAPAKSVIDNFCIDAGGWKIGDHPRFVADLTGDGTADIIGCGKAGCWVALNNGGGVFGQVKLVINDFGTDKGWQAAKHPRFIADLTGNGRGDVVGFGNAGVYVALNNGDGTFQSAKLVLKDFGVQQGWTVSKHRRFVVDLTGDGCADIIGFGEKETLVSYNDGKGNFGPVKALTNDFSFSGGKWAPETTVCWMANLDSSRH
# Assays:
# Experiment in all cases: glycan array binding signal (z-score within array); higher = stronger binding
# Conditions in all cases: glycan notation: IUPAC condensed, linker removed
# [1] = target: Fuc(a1-2)Gal(b1-4)GlcNAc(b1-3)Gal(b1-4)GlcNAc(b1-2)Man(a1-3)[Fuc(a1-2)Gal(b1-4)GlcNAc(b1-3)Gal(b1-4)GlcNAc(b1-2)Man(a1-6)]Man(b1-4)GlcNAc(b1-4)GlcNAc
# How it was run: (§1)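 Glycan array data came from 3228 arrays in the Consortium for Functional Glycomics database, and only arrays with an available protein sequence were kept. Glycan names were put into IUPAC-condensed notation, and columns mapping to the same glycan were averaged. The binding signal is a within-array Z-score, averaged across arrays of one protein sequence run at different concentrations or buffers and across linkers. A negative Z-score can be read as non-binding.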
# Fuc(a1-2)[Gal(a1-3)]Gal = target: Fuc(a1-2)[Gal(a1-3)]Gal
# How it was run: as §1
# [2] = target: Fuc(a1-2)[Gal(a1-3)]Gal(b1-3)GalNAc(b1-3)Gal(a1-4)Gal(b1-4)Glc
# How it was run: as §1
# [3] = target: Fuc(a1-2)[GalNAc(a1-3)]Gal
# How it was run: as §1
# [4] = target: Gal(a1-3)Gal(b1-3)GlcNAc(b1-3)GalNAc
# How it was run: as §1
# [5] = target: Gal(a1-3)Gal(b1-4)GlcNAc(b1-3)GalNAc
# How it was run: as §1
# [6] = target: Gal(a1-4)Gal(b1-4)GlcNAc(b1-2)Man(a1-3)[Gal(a1-4)Gal(b1-4)GlcNAc(b1-2)Man(a1-6)]Man(b1-4)GlcNAc(b1-4)GlcNAc
# How it was run: as §1
# [7] = target: Gal(b1-3)GlcNAc(b1-3)Gal(b1-4)GlcNAc(b1-6)[Gal(b1-3)GlcNAc(b1-3)]Gal(b1-4)Glc
# How it was run: as §1
# [8] = target: Gal(b1-3)[Fuc(a1-4)]GlcNAc(b1-6)GalNAc
# How it was run: as §1
# Gal(b1-4)GlcNAc(b1-2)Man = target: Gal(b1-4)GlcNAc(b1-2)Man
# How it was run: as §1
# [9] = target: Gal(b1-4)GlcNAc(b1-2)Man(a1-3)[Gal(b1-4)GlcNAc(b1-2)Man(a1-6)][Gal(b1-4)GlcNAc(b1-4)]Man(b1-4)GlcNAc(b1-4)[Fuc(a1-6)]GlcNAc
# How it was run: as §1
# [10] = target: Gal(b1-4)GlcNAc(b1-2)Man(a1-3)[Gal(b1-4)GlcNAc(b1-2)Man(a1-6)][GlcNAc(b1-4)]Man(b1-4)GlcNAc(b1-4)[Fuc(a1-6)]GlcNAc
# How it was run: as §1
# [11] = target: Gal(b1-4)GlcNAc(b1-2)Man(a1-3)[Gal(b1-4)GlcNAc(b1-2)][GlcNAc(b1-4)]Man(b1-4)GlcNAc(b1-4)GlcNAc
# How it was run: as §1
# [12] = target: Gal(b1-4)GlcNAc(b1-3)Gal(b1-4)Glc
# How it was run: as §1
# [13] = target: Gal(b1-4)GlcNAc(b1-3)Gal(b1-4)GlcNAc(b1-3)Gal(b1-4)GlcNAc
# How it was run: as §1
# [14] = target: Gal(b1-4)GlcNAc(b1-3)Gal(b1-4)GlcNAc(b1-3)Gal(b1-4)GlcNAc(b1-3)Gal(b1-4)GlcNAc(b1-3)Gal(b1-4)GlcNAc(b1-2)Man(a1-3)[Gal(b1-4)GlcNAc(b1-3)Gal(b1-4)GlcNAc(b1-3)Gal(b1-4)GlcNAc(b1-3)Gal(b1-4)GlcNAc(b1-3)Gal(b1-4)GlcNAc(b1-2)Man(a1-6)]Man(b1-4)GlcNAc(b1-4)GlcNAc
# How it was run: as §1
# [15] = target: Gal(b1-4)GlcNAc(b1-3)Gal(b1-4)GlcNAc(b1-3)Gal(b1-4)GlcNAc(b1-3)Gal(b1-4)GlcNAc(b1-3)Gal(b1-4)GlcNAc(b1-2)[Gal(b1-4)GlcNAc(b1-3)Gal(b1-4)GlcNAc(b1-3)Gal(b1-4)GlcNAc(b1-3)Gal(b1-4)GlcNAc(b1-3)Gal(b1-4)GlcNAc(b1-6)]Man(a1-6)[Gal(b1-4)GlcNAc(b1-3)Gal(b1-4)GlcNAc(b1-3)Gal(b1-4)GlcNAc(b1-3)Gal(b1-4)GlcNAc(b1-3)Gal(b1-4)GlcNAc(b1-2)Man(a1-3)]Man(b1-4)GlcNAc(b1-4)[Fuc(a1-6)]GlcNAc
# How it was run: as §1
# [16] = target: Gal(b1-4)GlcNAc(b1-3)Gal(b1-4)GlcNAc(b1-3)[Gal(b1-4)GlcNAc(b1-3)Gal(b1-4)GlcNAc(b1-6)]GalNAc
# How it was run: as §1
# Gal3S(b1-4)GlcNAc6S = target: Gal3S(b1-4)GlcNAc6S
# How it was run: as §1
# GalNAc(b1-4)GlcNAc6S = target: GalNAc(b1-4)GlcNAc6S
# How it was run: as §1
# [17] = target: GlcNAc(a1-3)Gal(b1-4)GlcNAc
# How it was run: as §1
# [18] = target: GlcNAc(a1-4)Gal(b1-3)GlcNAc
# How it was run: as §1
# [19] = target: GlcNAc(a1-4)Gal(b1-4)GlcNAc(b1-3)Gal(b1-4)Glc
# How it was run: as §1
# [20] = target: GlcNAc(a1-4)Gal(b1-4)GlcNAc(b1-3)Gal(b1-4)GlcNAc(b1-3)Gal(b1-4)GlcNAc
# How it was run: as §1
# [21] = target: GlcNAc(a1-4)Gal(b1-4)GlcNAc(b1-3)Gal(b1-4)[Fuc(a1-3)]GlcNAc(b1-3)Gal(b1-4)[Fuc(a1-3)]GlcNAc
# How it was run: as §1
# [22] = target: GlcNAc(b1-2)Man(a1-3)[GlcNAc(b1-4)][GlcNAc(b1-2)Man(a1-6)]Man(b1-4)GlcNAc(b1-4)[Fuc(a1-6)]GlcNAc
# How it was run: as §1
# [23] = target: GlcNAc(b1-3)Gal(b1-4)GlcNAc
# How it was run: as §1
# [24] = target: GlcNAc(b1-3)Gal(b1-4)GlcNAc(b1-3)Gal(b1-4)GlcNAc(b1-2)Man(a1-3)[GlcNAc(b1-3)Gal(b1-4)GlcNAc(b1-3)Gal(b1-4)GlcNAc(b1-2)Man(a1-6)]Man(b1-4)GlcNAc(b1-4)GlcNAc
# How it was run: as §1
# [25] = target: GlcNAc(b1-3)Gal(b1-4)GlcNAc(b1-3)Gal(b1-4)GlcNAc(b1-2)Man(a1-3)[GlcNAc(b1-3)Gal(b1-4)GlcNAc(b1-3)Gal(b1-4)GlcNAc(b1-2)Man(a1-6)]Man(b1-4)GlcNAc(b1-4)[Fuc(a1-6)]GlcNAc
# How it was run: as §1
# [26] = target: GlcNAc(b1-3)Gal(b1-4)GlcNAc(b1-3)Gal(b1-4)GlcNAc(b1-3)Gal(b1-4)GlcNAc(b1-2)Man(a1-3)[GlcNAc(b1-3)Gal(b1-4)GlcNAc(b1-3)Gal(b1-4)GlcNAc(b1-3)Gal(b1-4)GlcNAc(b1-2)Man(a1-6)]Man(b1-4)GlcNAc(b1-4)[Fuc(a1-6)]GlcNAc
# How it was run: as §1
binder,measurement,setting,value
B1,glycan array binding signal (z-score),[1],-0.083
same,glycan array binding signal (z-score),Fuc(a1-2)[Gal(a1-3)]Gal,-0.221
same,glycan array binding signal (z-score),[2],0.126
same,glycan array binding signal (z-score),[3],-0.342
same,glycan array binding signal (z-score),[4],-0.274
same,glycan array binding signal (z-score),[5],-0.36
same,glycan array binding signal (z-score),[6],0.062
same,glycan array binding signal (z-score),[7],-0.234
same,glycan array binding signal (z-score),[8],-0.064
same,glycan array binding signal (z-score),Gal(b1-4)GlcNAc(b1-2)Man,-0.16
same,glycan array binding signal (z-score),[9],-0.282
same,glycan array binding signal (z-score),[10],-0.482
same,glycan array binding signal (z-score),[11],-0.266
same,glycan array binding signal (z-score),[12],-0.317
same,glycan array binding signal (z-score),[13],-0.113
same,glycan array binding signal (z-score),[14],-0.319
same,glycan array binding signal (z-score),[15],0.032
same,glycan array binding signal (z-score),[16],0.004
same,glycan array binding signal (z-score),Gal3S(b1-4)GlcNAc6S,-0.11
same,glycan array binding signal (z-score),GalNAc(b1-4)GlcNAc6S,-0.107
same,glycan array binding signal (z-score),[17],4.67
same,glycan array binding signal (z-score),[18],3.84
same,glycan array binding signal (z-score),[19],4.64
same,glycan array binding signal (z-score),[20],6.15
same,glycan array binding signal (z-score),[21],3.9
same,glycan array binding signal (z-score),[22],-0.068
same,glycan array binding signal (z-score),[23],4.11
same,glycan array binding signal (z-score),[24],3.92
same,glycan array binding signal (z-score),[25],4.05
same,glycan array binding signal (z-score),[26],4.52
